# Bioassay records deposited in PubChem BioAssay by National Center for Advancing Translational Sciences (NCATS).
# ELG1 genotox: induces genotoxicity in HEK293T cells with luciferase-tagged ELG1; HEK293T ELG1-luciferase reporter, luminescence, 16 h; hit rate 1.3% among 330,000; AID 504466; Potency, µM (titrated, usually from 46 µM), without a hit: top-dose activity change, positive = activation, most hits filed as activators; further: % of control where 0% means no effect; nearly all actives have a fitted effect of over 60% in size
#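 After overnight (16 hr) compound treatment at 37 °C, ELG1-luciferase HEK293T cells were lysed with ONE-Glo; luminescence quantified 30 min later at room temperature.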
# FLuc modulator: counter-screen for miR-21 project: firefly luciferase inhibitors or activators. P08659. purified FLuc, Km substrates, luminescence inhibition. Potency, µM (highest dose often 57.5 µM), without a hit: at the top dose activity change, negative = inhibition, most hits filed as inhibitors. hit rate 6.9% among 360,000. AID 588342;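 further: plate controls were vehicle for no effect and reference inhibitor for full effect; nearly all actives have a fitted effect of over 55% in size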
# Target sequence (P08659 whole entry, looked up): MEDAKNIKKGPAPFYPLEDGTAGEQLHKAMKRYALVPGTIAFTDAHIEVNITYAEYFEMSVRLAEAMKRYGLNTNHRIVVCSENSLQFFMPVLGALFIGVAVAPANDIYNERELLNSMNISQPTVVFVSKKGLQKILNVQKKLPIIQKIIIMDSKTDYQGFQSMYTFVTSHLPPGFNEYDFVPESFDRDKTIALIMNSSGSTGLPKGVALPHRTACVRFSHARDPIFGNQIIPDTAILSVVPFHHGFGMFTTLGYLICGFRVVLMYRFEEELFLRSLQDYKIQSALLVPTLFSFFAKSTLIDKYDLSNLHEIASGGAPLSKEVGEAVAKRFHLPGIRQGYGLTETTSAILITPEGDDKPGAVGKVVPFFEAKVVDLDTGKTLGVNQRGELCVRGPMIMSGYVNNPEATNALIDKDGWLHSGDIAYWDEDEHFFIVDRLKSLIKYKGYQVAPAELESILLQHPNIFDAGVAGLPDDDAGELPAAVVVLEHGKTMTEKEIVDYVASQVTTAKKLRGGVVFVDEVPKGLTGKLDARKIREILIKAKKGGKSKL
#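 Biochemical qHTS of compounds, final roughly 60 µM downward over six points, against 10 nM purified firefly luciferase using Km concentrations of substrates (10 uM D-luciferin, 10 uM ATP) in Tris acetate pH 7.5 buffer; luminescence output.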
# NPC1 prom act: NPC1 promoter activation; Huh7 NPC1 promoter luciferase reporter, 24 h; Potency, µM (series often up to 9.22 µM), inactives show top-dose activation, hits mostly activators; hit rate 2.4% among 320,000; further: % of control where 0% means no effect; nearly all actives have a fitted effect of over 60% in size
#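 Luminescence from an NPC1 promoter-driven luciferase reporter in stably transfected Huh7 cells was measured after 24 h compound treatment at 37 °C, followed by 10 min ambient incubation with luciferase detection reagent.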
# Rab9 prom act: activates the Rab9 promoter; Huh7 Rab9 promoter-luciferase reporter, luminescence, 24 h; Potency, µM (highest dose often 9.22 µM), inactives show at the top dose activation, negative = inhibition, hits mostly activators; hit rate 2.8% among 320,000; AID 485297; further: % of control where 0% means no effect; nearly all actives have a fitted effect of over 60% in size
#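 Quantitative HTS format; Huh7 Rab9-luciferase reporter cells (1500/well) receive compound 2 h post-plating, incubate 24 h at 37 °C, then get luciferase reagent for 10 min before luminescence reading.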
# SMN2 splice enh: SMN2 splice variant enhancement; HEK293 SMN2-luciferase splicing reporter, luminescence, 30-36 h; AID 1458; Potency, µM (titrated, usually from 46.1 µM), without a hit: at the highest dose activity change, positive = activation, most hits filed as activators; hit rate 2.8% among 210,000; further: % of control where 0% means no effect; nearly all actives have a fitted effect of over 55% in size
#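 qHTS luciferase splicing reporter: luminescence rises when SMN2 exon 7 is included in transfected HEK293 cells. Compound exposure lasted 30-36 h at 37C, with 4.5 mM final sodium butyrate as control, followed by a ONE-Glo read.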
# Starred values were filed as active, the others as inactive; ? = inconclusive; / = no result given; [ ] = remark or other dose. In the library only some 7.5% were active in any assay of this set; here they are far more common. The call rests on the fitted dose curve; in most records, active means well fitted curve in the direction sought with a large enough effect; inconclusive means small, poorly fitted or top-dose-only effect, or another doubt; inactive means no such curve, though single readings can be large; an effect the other way counts as inactive or inconclusive. Potency means the concentration at half of the fitted maximal effect.
SMILES,ELG1 genotox,FLuc modulator,NPC1 prom act,Rab9 prom act,SMN2 splice enh
O=C(CCCCCNC(=O)N1CCn2c1nc1ccccc12)NCc1ccc(Cl)cc1,-3%,24µM*,-1%,0%,/
Cc1ccc(N2CCN(C(=O)CCc3nc4ccccc4[nH]3)CC2)c(C)c1,-5%,4%,-1%,2%,-21%
O=C(Nc1ccccc1O)c1c(O)c2c([nH]c1=O)CCCC2,?,7.6µM*,?,3.5µM*,18µM*
COc1ccc(-n2c(C)cc(/C=C3/SC(=O)N(CC(=O)N4CCOCC4)C3=O)c2C)cc1,3%,1.7µM*,14%,24%,4%
Cc1ccc2oc(Nc3nc(-c4ccccc4)cc(=O)[nH]3)nc2c1,21µM*,?,20%,?,-15%
Cc1ccc(CSc2ncc(Cl)c(C(=O)Nc3nnc(C)s3)n2)cc1,/,15µM*,/,/,-4%
COc1ccc2oc(C(=O)NN3C(C)CCCC3C)c(C)c2c1 (configuration not stated),1%,-2%,-7%,-4%,13%
CC(C)(C)c1ccc(NC(=O)C2=CC=CN3CCS(=O)(=O)N=C23)cc1,?,/,30%,?,/
CCN(CC)S(=O)(=O)c1cccc(NC(=O)COc2ncnc3sccc23)c1,-4%,2%,-7%,-2%,-38%
CNC(=S)SCCOc1ccccc1,1%,15µM*,2%,10%,/
Cc1ccc(F)c(Oc2cc(NN3CCCCC3)c([N+](=O)[O-])cc2[N+](=O)[O-])c1,-3%,1%,-6%,-5%,/
CCCOc1ccc(/C=C/C(=O)N2CCN(c3ccccn3)CC2)cc1,2%,?,-3%,2%,-9%
CNC(=O)c1cc2ccccc2o1,7%,-3%,0%,-4%,22%
CC(=O)c1ccc(NC(=O)c2ccc(NC(=O)CCS(=O)(=O)c3cccs3)cc2)cc1,?,?,-1%,-1%,17%
O=S(=O)(/C=C/c1ccccc1)N1CCN(Cc2ccc3c(c2)OCO3)CC1,-4%,-13%,-1%,-3%,2%
CCN(CC)c1ccc2cc(S(=O)(=O)c3ccc(Cl)cc3)c(=O)oc2c1,-2%,15%,1%,3%,-29%
C/C(=N\NC(=O)c1c[nH]c2ccccc12)c1ccc(C)s1,?,?,3.2µM*,?,/
COc1cc(OC)cc(C(=O)OCC(=O)c2cc(C)n(CC3CCCO3)c2C)c1 (configuration not stated),8%,6.7µM*,14%,18%,/
O=C(Cn1c(-c2cccs2)cc2cc(F)ccc21)N1CCN(c2cccc(Cl)c2)CC1,/,-1%,/,/,/
CCn1cc(C(=O)OCc2ccccc2)c(=O)c2ccc(C)nc21,-5%,6%,-4%,-1%,13%
COc1ccc(-c2csc(-c3ccc(C(=O)O)cc3)n2)cc1,6%,0.95µM*,0.32µM*,0.13µM*,2µM*
N#C/C(=C\Nc1ccc(F)c(Cl)c1)S(=O)(=O)c1ccccn1,-6%,-3%,-1%,-13%,/
Cc1cccc(Nc2nc(-c3ccccn3)cs2)n1,0.82µM*,1.7µM*,1.3µM*,0.63µM*,3.2µM*
Cc1ccc(C(=O)O/N=C(\N)c2ccccn2)cc1,?,0.024µM*,0.5µM*,1.1µM*,/
COCC(=O)Nc1c(C(=O)Nc2ccc3c(c2)OCO3)oc2ccccc12,?,-6%,3.5µM*,3.2µM*,/
SMILES,ELG1 genotox,FLuc modulator,NPC1 prom act,Rab9 prom act,SMN2 splice enh
Cc1ccnc(NC(=O)c2c(O)c3ccccc3n(C)c2=O)c1,?,3µM*,3.5µM*,4µM*,13µM*
CCOC(=O)CSc1nnc(COc2ccc3ccccc3c2)o1,0%,?,-3%,-1%,/
O=C(Oc1ccccc1-c1csnn1)c1cccs1,-1%,0%,-1%,1%,0%
CCS(=O)(=O)N1CCN(c2ccccc2F)CC1,3%,-2%,-3%,-8%,0%
CCOc1ccc(S(=O)(=O)Nc2cc(NS(=O)(=O)c3ccc(OCC)cc3)cc(C(=O)O)c2)cc1,1%,/,/,/,/
Cc1cccc2nc(-c3cccc(NC(=O)Cc4ccccc4)c3)cn12,-7%,11µM*,-2%,0%,2%
CCOc1ccc(C(=O)NCCc2csc(-c3cccnc3)n2)cc1,/,21µM*,/,/,/
COc1ccc(N/C(C)=C/C(=O)c2ccccc2)cc1,?,3µM*,?,2.8µM*,13µM*
COc1cccc(C(=O)N/N=c2/oc3ccccc3cc2C(N)=O)c1,-6%,0%,-5%,1%,/
COC(=O)Cc1ccc(NC(=S)NCCC(C)C)cc1,-2%,17µM*,-3%,3%,10%
CC(C)C(NS(=O)(=O)c1ccccc1)C(=O)OCC(=O)NNC(=O)c1ccccc1 (configuration not stated),2%,3%,1%,-1%,/
O=C(Nc1cccc(-c2nc3ccccc3[nH]2)c1)c1c(F)cccc1F,/,12µM*,/,/,10%
Cc1cc(N2CCN(C)CC2)nc2ccc(NC(=O)Nc3ccccc3Cl)cc12,/,1.7µM*,/,/,/
CCN(CCn1cccn1)C(=O)c1cc(COc2ccccc2SC)on1,?,8.5µM*,2µM*,3.5µM*,/
O=S(=O)(c1ccc(Cl)c(NC(=S)N/N=C/c2ccc(O)cc2)c1)N1CCOCC1,-6%,17µM*,-7%,1%,-63%
Cc1nn(C)cc1NC(=O)c1cc2nc(-c3ccco3)cc(C(F)(F)F)n2n1,-6%,-1%,1%,13%,/
O=C(N/N=C/c1cccc(Cl)c1)c1c(O)c2c([nH]c1=O)CCCC2,?,?,2.8µM*,2.5µM*,/
C=CCOc1ccc2c(OC)c3ccoc3nc2c1OC,?,9.5µM*,22%,2%,13µM*
O=C(Nc1nnc(-c2cccnc2)o1)c1ccccc1Cl,3%,-12%,3%,2%,-33%
CC1=C(C)CC(C(=O)NCc2ccccn2)C(C(=O)O)C1 (configuration not stated),0%,4%,-1%,0%,/
CCOC(=O)N1CCN(C/C(C)=C/c2ccccc2)CC1,3%,-2%,19%,4%,3%
COc1ccc(Cn2c(/C=C/c3ccccc3)nc3ccccc32)cc1,?,0.85µM*,2.5µM*,1.3µM*,?
O=C(Nc1ccc2c(c1)OCO2)c1cncc(Br)c1,6%,27µM*,?,?,21%
COc1ccc(NC(=O)Nc2cc(F)ccc2C)cc1,-8%,?,-4%,0%,-9%
Cc1csc(NC(=O)c2cncc(Br)c2)n1,?,9.5µM*,2.8µM*,1.1µM*,13µM*
Cn1nccc1C(=O)Nc1sc2c(c1C(N)=O)CCCC2,?,9.5µM*,25%,?,5%
CC(C)CCNC(=S)Nc1ccc(Br)cc1,2%,21µM*,15%,20%,22%
COc1ccc2cc3c(N)nn(C(=O)c4ccccc4Cl)c3nc2c1,-8%,?,0%,11%,-47%
Cc1nc2cc(-c3ccc(F)cc3)[nH]n2c(=O)c1C,16µM*,8.5µM*,2µM*,?,/
CN1CCc2ccccc2Cc2[nH]c3ccccc3c2CC1,3%,4%,13%[46.1 µM],3%[46.1 µM],-4%
